# In the library only some 31% were active in any assay of this set; here they are far more common.
# CYP2C19 inhib – human CYP2C19 inhibition | P33261 | CYP2C19 Supersomes, luciferin-H EGE luminescence, 30 min | inhibition, % at 5 µM | 96,000 tested, 21% active;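 active = CYP2C19 inhibition above a set limit at 5 µM in the primary screen, cut at about 50% in these data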;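 note: plate controls were negative control wells for no effect and 2.5 mM tranylcypromine positive control for full effect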
# CYP2C9 act – CYP2C9 (human) activation | activation factor at 5 µM | 96,000 tested, 1.4% active | recombinant CYP2C9, luciferin-H conversion, luminescence; stronger effect = higher value; factor 1 = untreated enzyme, 0 = blocked | P11712;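 active = activation factor of 2 or more for CYP2C9 at a 5 µM dose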;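 note: 0 = sulfaphenazole-blocked wells and 1 = vehicle-only wells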
# Target sequence (P11712 whole entry, looked up): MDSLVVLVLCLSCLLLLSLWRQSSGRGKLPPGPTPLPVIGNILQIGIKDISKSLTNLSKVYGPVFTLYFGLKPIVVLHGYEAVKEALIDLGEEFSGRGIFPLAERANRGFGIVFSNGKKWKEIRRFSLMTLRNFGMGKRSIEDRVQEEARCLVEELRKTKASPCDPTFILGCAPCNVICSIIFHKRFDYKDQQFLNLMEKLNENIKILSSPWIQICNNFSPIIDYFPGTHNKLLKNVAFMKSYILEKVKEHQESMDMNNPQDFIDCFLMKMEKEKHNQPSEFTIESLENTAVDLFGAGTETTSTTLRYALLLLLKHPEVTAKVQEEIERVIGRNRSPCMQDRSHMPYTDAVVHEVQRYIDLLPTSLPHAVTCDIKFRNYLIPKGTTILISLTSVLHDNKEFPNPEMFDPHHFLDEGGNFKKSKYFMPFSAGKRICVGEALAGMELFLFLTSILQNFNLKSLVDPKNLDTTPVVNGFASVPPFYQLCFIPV
# CYP2C19 activ – increases human CYP2C19 enzyme activity. recombinant CYP2C19, luciferin-H EGE luminescence; stronger effect = higher value; 0 = fully inhibited enzyme, 1 = untreated enzyme. activation factor at 5 µM. 96,000 tested, under 10 active;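 active = activation factor of at least 2 at 5 µM in the primary screen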;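 note: 0 = wells with 2.5 mM tranylcypromine and 1 = vehicle-only wells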
# CYP2C9 inh – blocks human cytochrome P450 2C9; P11712; CYP2C9 Supersomes, luciferin-H conversion, luminescence; inhibition, % at 5 µM; 96,000 tested, 20% active;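 active = blocking of liver enzyme CYP2C9 beyond about 50% at 5 µM, limit read from the data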
# Active calls of the source: *.
SMILES,CYP2C19 inhib,CYP2C9 act,CYP2C19 activ,CYP2C9 inh
CC(NC(=O)CSc1nnc(COc2ccccc2)o1)c1ccccc1 (stereo not drawn),81.9*,0.5,0.2,46.4
CC(=O)NCCOc1cccc2cccnc12,-5.1,1.1,1.1,-8.6
CCOC(=O)c1[nH]c2ccc(F)cc2c1NC(=O)C1=COCCO1,17.0,0.8,0.8,24.3
CCCCn1c(SCc2cccnc2)nc2c1c(=O)n(C)c(=O)n2C,8.8,0.9,0.9,11.9
O=C(NNc1cccc(Cl)n1)Nc1ccccc1Cl,37.6,1,0.6,1.5
CCNc1nc(SCc2ccccc2)nc(N2CCOCC2)n1,82.1*,0.3,0.2,67.8*
COc1ccc(CCC(=O)Nc2ccc(-c3noc(-c4ccc(OC)c(OC)c4)n3)cc2)cc1,15.7,0.3,0.8,68.7*
CCC(CC)C(=O)c1c[nH]c(C(=O)NCCCn2ccnc2)c1,66.6*,0.1,0.3,92.3*
CCOC(=O)CNC(=O)c1cn(CC)c(=O)c2cc(OC)c(OC)cc12,-4.9,1,1,-4.7
COc1ccc2c(c1)c(=O)oc1cc3oc(C)c(C)c3cc12,69.5*,0.8,0.3,18.4
CS(=O)(=O)N(CC(=O)NCc1ccco1)Cc1ccc(Cl)cc1,58.1*,0.7,0.4,34.0
CCC(CC)C(=O)c1c[nH]c(C(=O)NCCCN2CCOCC2)c1,4.5,0.9,1,13.3
Cc1nnc(NC(=O)c2c(-c3ccccc3)noc2C)s1,-4.8,1,1,-1.1
COc1ccc(COC(=O)c2ccc(N3CCCC3=O)cc2)cc1F,45.3,0.4,0.5,60.9*
CCCCC1CC(CSc2ncn[nH]2)OC1=O (stereo not drawn),79.7*,0.8,0.2,22.4
Cn1nnnc1SCc1c(F)cccc1F,25.6,1,0.7,1.4
CCCOc1ccc(CSC(CC(=O)O)C(=O)O)cc1 (stereo not drawn),-10.7,0.9,1.1,7.6
OC(C#CCN1CCOCC1)(c1ccccc1)C1CC1 (stereo not drawn),57.3*,1.1,0.4,-5.4
COC(=O)CSc1nc2nc(C)c(Br)cc2[nH]1,22.8,0.8,0.8,17.5
CCCn1c(CN(Cc2ccccc2)Cc2ccccc2)nc2c1c(=O)n(C)c(=O)n2C,8.5,0.1,0.9,86.6*
CO/N=C(/CS(=O)Cc1ccccc1Cl)c1ccc(Cl)cc1Cl (stereo not drawn),83.1*,1,0.2,1.0
Fc1ccc(CN2CCCCCCC2)cc1,18.4,0.9,0.8,7.4
CCc1ccccc1N1CC(C(=O)O)CC1=O (stereo not drawn),-12.9,1.2,1.1,-17.7
COc1ccc(-c2noc(C3CCCN(S(=O)(=O)c4cccc(Cl)c4)C3)n2)cc1OC (stereo not drawn),94.3*,0.1,0.1,86.8*
COc1ccccc1N1CCN(Cc2ccc(OC)c(OC)c2OC)CC1,4.1,1.5,1,-50.1
SMILES,CYP2C19 inhib,CYP2C9 act,CYP2C19 activ,CYP2C9 inh
Cc1ccc(-n2c(C)cc(C(=O)COC(=O)C3=NNC(=O)CC3)c2C)cc1,61.5*,0.5,0.4,52.4*
O=C(NCc1cccc(C(F)(F)F)c1)C1CCN(c2ncccn2)CC1,16.2,0.3,0.8,67.3*
O=C(CCCc1c[nH]c2ccccc12)NCc1ccc2c(c1)OCO2,83.1*,0.5,0.2,50.6*
Cc1ccccc1S(=O)(=O)Cc1ccc(C(=O)NCCCOC(C)C)o1,28.8,0.7,0.7,28.6
Cc1ccccc1NC(=O)c1cccc(S(=O)(=O)Oc2ccc([N+](=O)[O-])cc2)c1,79.8*,0.6,0.2,39.0
Cc1nc(-c2cccc(NS(=O)(=O)c3ccccc3)c2)cs1,97.3*,0.2,0,77.3*
Cc1ccc(S(=O)(=O)Oc2ccc3c(c2)O/C(=C\c2cccnc2)C3=O)cc1,72.5*,0.1,0.3,91.1*
CCOc1ccc(NC(=O)CN(c2ccc(OC)cc2)S(C)(=O)=O)cc1,24.9,0.5,0.8,49.4
CC1=C(C(=O)Nc2ccccc2)C(c2ccc3c(c2)OCO3)C2=C(CCCC2=O)N1 (stereo not drawn),66.4*,0.5,0.3,52.8*
Cc1nnc(SCC(=O)c2cc(C)n(-c3ccc4c(c3)OCO4)c2C)s1,97.2*,0.2,0,82.7*
O=C(CSc1nncc2ccccc12)N1CCOCC1,15.0,1.1,0.8,-9.0
CCn1nnc(-c2ccccc2NC(=O)c2cc(OC)c(OC)c(OC)c2)n1,36.5,0.1,0.6,93.3*
C=C(C)Cn1c(Sc2nc3ccccc3[nH]2)nc2c1c(=O)[nH]c(=O)n2C,87.5*,0.7,0.1,32.8
c1csc(-c2nn3c(C4COc5ccccc5O4)nnc3s2)c1 (stereo not drawn),57.9*,0.5,0.4,51.2*
O=C(Cc1ccccc1)NCc1ccc2c(c1)OCO2,94.7*,0.5,0.1,53.6*
O=C1CCCC(=O)C1=Cc1c[nH]c2ccccc12,7.5,0.8,0.9,15.4
CC(=O)Nc1ccc(NC(=O)Oc2ccccc2)cc1,9.7,0.9,0.9,9.7
Cc1ccc2ccccc2c1Cn1c(-n2ccnc2)nc2c1c(=O)n(C)c(=O)n2C,58.0*,0.5,0.4,46.7
COc1ccc2ccccc2c1CN1CCN(C)CC1,2.6,0.9,1,10.8
COc1ccc(NC(=O)Nc2cc(C)ccc2F)cc1,45.0,0.9,0.6,9.1
O=C1CCCc2c1[nH]c1ccccc21,-1.5,2.2*,1,-119.2
CCC1Oc2ccc(C)cc2N(CC(=O)NCC2COc3ccccc3O2)C1=O (stereo not drawn),92.7*,0.6,0.1,37.8
Cc1cc(C(=O)NCCC2=CCCCC2)no1,48.2,1,0.5,-1.9
COC(=O)c1cccc(NS(=O)(=O)c2cccs2)c1C,13.8,0.3,0.9,73.9*
Cc1oc2ccc(O)c(CN3CCOCC3)c2c1C(=O)c1ccc(Cl)cc1,58.8*,0.5,0.4,52.1*
SMILES,CYP2C19 inhib,CYP2C9 act,CYP2C19 activ,CYP2C9 inh
CCCc1nnc(SCC(=O)N2CCCCC2C)n1CCCOC (stereo not drawn),-3.1,1,1,0.4
CC(NC(=O)c1ccc(=O)oc1)c1ccccc1 (stereo not drawn),8.2,1.1,0.9,-6.6
CCN1C=C(Cc2ccccc2C)C2=C(C1)C(c1ccccc1C)C(C#N)=C(N)O2 (stereo not drawn),85.2*,0,0.1,98.6*
COc1ccc(C)cc1S(=O)(=O)N(CC(=O)Nc1ccc2c(c1)OCCO2)Cc1ccccc1,100.3*,0,0,98.4*
c1ccc(CSc2nnc(-c3ccncc3)o2)cc1,97.1*,0.1,0,93.3*
CCOc1ccc(C2NC(=O)c3n[nH]c(C)c32)cc1 (stereo not drawn),68.6*,1.1,0.3,-8.0
